Source: PubChem BioAssay (Tox21)
Inconclusive results are not listed. Where a call stands in place of a potency, no number is given. Active and inactive are the calls of the source. Unless noted, the call rests on the fitted dose curve; in most records, active means well fitted curve in the direction sought with a large enough effect in the repeat runs; inconclusive means weak or mixed curves; inactive means no such curve, though single readings can be large; an effect the other way counts as inactive or inconclusive.

How the values were obtained:
[1] = qHTS assay to identify small molecule antagonists of the thyroid receptor (TR) signaling pathway - cell viability counter screen (AID 743064); further: nearly all actives have a fitted effect of over 50% in size; further: potency means the concentration at half of the fitted maximal effect
How it was run: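 In rat pituitary GH3.TRE-Luc reporter cells co-exposed to compound and 1 nM T3 for 23.5 h, cytotoxicity was assessed with CellTiter-Fluor in the same wells, read by fluorescence.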

[2] = test system: thyroid hormone receptor (rat, GH3 cells); test: qHTS assay to identify small molecule agonists of the thyroid receptor (TR) signaling pathway (AID 743066; calls by dose curve)
[3] = target: Estrogen receptor (Homo sapiens) (UniProt P03372); test: qHTS assay to identify small molecule antagonists of the estrogen receptor alpha (ER-alpha) signaling pathway (AID 743069; active means well fitted curve in the direction sought with a large enough effect in the signal ratio in the repeat runs, not every such curve was filed as active; the % refers to the signal ratio; further: potency means the concentration at half of the fitted maximal effect)
How it was run: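 Estradiol-stimulated ER-alpha-UAS-bla HEK293 cells, 18 hr compound exposure at 37C. LiveBLAzer B/G substrate, 2 hr RT, fluorescence read.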

[4] = qHTS assay to identify small molecule antagonists of the estrogen receptor alpha (ER-alpha) signaling pathway - cell viability counter screen (AID 743074; calls by dose curve;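 further: HEK293 cells carrying ER-alpha-UAS-bla reporter stimulated with 17beta-estradiol; nearly all actives have a fitted effect of over 45% in size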)
[5] = target: Estrogen receptor (Homo sapiens) (UniProt P03372); test: qHTS assay to identify small molecule agonists of the estrogen receptor alpha (ER-alpha) signaling pathway (AID 743075; calls by dose curve;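 further: HEK293 GripTite cells with ER-alpha and UAS-driven beta-lactamase reporter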)
[6] = target: Estrogen receptor (Homo sapiens) (UniProt P03372); test: qHTS assay to identify small molecule agonists of the estrogen receptor alpha (ER-alpha) signaling pathway using the BG1 cell line (AID 743079); further: nearly all actives have a fitted effect of over 20% in size
[7] = qHTS assay to identify small molecule antagonists of the estrogen receptor alpha (ER-alpha) signaling pathway using the BG1 cell line (AID 743080; calls by dose curve;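 further: BG1 cells stimulated with 17beta-estradiol alongside compound; series mostly up to about 70 µM; nearly all actives have a fitted effect of over 25% in size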)
How it was run: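 Seeding, 24 h rest, compound transfer from DMSO, 17beta-estradiol addition, 21.5 h incubation, CellTiter-Fluor (30 min, 37 C), then ONE-Glo (30 min, room temperature): this sequence was run on BG1-Luc-4E2 reporter cells.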

[8] = qHTS assay to identify small molecule antagonists of the estrogen receptor alpha (ER-alpha) signaling pathway using the BG1 cell line - cell viability counter screen (AID 743081);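 further: compound given together with 17beta-estradiol as the ER stimulus; series mostly up to about 70 µM; nearly all actives have a fitted effect of over 45% in size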
Aromatase (Homo sapiens) = Aromatase (Homo sapiens) (UniProt P11511); test: qHTS assay to identify aromatase inhibitors (AID 743083); further: nearly all actives have a fitted effect of over 55% in size; further: potency means the concentration at half of the fitted maximal effect
[9] = qHTS assay to identify small molecule antagonists of the thyroid receptor (TR) signaling pathway (AID 743065); further: nearly all actives have a fitted effect of over 55% in size; further: potency means the concentration at half of the fitted maximal effect
How it was run: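 GH3.TRE-Luc rat pituitary cells carrying two TR response elements driving luciferase were plated for 4 h, given compound plus 1 nM T3 (final), and incubated 23.5 h at 37 C. ONE-Glo luminescence measured reporter inhibition; CellTiter-Fluor fluorescence tracked cytotoxicity.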

Chain of Aromatase (Homo sapiens) (P11511 whole entry, looked up): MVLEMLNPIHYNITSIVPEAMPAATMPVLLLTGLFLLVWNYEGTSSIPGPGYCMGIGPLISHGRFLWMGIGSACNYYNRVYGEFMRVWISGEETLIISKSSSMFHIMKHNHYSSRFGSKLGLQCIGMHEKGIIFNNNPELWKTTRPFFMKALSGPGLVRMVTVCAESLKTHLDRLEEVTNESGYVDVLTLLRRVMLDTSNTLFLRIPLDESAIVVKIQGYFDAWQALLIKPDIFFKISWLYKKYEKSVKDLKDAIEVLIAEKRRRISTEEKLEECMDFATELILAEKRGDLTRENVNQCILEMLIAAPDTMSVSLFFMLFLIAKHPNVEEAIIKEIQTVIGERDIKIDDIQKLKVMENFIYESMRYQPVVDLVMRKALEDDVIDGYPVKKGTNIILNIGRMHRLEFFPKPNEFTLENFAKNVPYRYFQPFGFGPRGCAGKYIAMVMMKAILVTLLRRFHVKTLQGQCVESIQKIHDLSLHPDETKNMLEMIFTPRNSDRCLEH
Chain of Estrogen receptor (Homo sapiens) (P03372 whole entry, looked up): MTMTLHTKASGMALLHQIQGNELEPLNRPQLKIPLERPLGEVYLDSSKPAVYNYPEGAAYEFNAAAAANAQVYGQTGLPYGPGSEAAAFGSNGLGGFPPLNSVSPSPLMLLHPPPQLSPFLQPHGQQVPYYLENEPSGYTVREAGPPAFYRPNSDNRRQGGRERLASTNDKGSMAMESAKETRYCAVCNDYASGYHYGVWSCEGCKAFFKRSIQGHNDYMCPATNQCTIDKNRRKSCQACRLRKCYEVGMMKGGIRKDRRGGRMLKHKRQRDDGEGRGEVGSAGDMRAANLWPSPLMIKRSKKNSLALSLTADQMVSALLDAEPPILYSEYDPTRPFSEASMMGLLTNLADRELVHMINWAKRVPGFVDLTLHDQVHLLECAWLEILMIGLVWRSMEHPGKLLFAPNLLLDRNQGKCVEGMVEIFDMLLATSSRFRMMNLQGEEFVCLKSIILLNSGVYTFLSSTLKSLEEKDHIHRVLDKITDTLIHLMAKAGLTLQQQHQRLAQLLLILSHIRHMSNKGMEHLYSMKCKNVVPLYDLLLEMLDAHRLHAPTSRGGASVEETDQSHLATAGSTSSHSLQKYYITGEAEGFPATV

| Structure (SMILES) | Potency [1] | Potency [2] | Potency [3] | Potency [4] | Potency [5] | Potency [6] | Potency [7] | Potency [8] | Potency (Aromatase (Homo sapiens)) | Potency [9] |
| --- | --- | --- | --- | --- | --- | --- | --- | --- | --- | --- |
| Cc1ccccc1C(=O)Nc1cccc(OC(C)C)c1 | inactive | inactive | inactive | inactive | inactive | inactive | inactive | inactive | inactive | – |
| Cc1c(F)c(F)c(COC(=O)C2C(/C=C(\Cl)C(F)(F)F)C2(C)C)c(F)c1F (centres undefined) | inactive | inactive | inactive | inactive | inactive | inactive | inactive | inactive | inactive | – |
| NCCCNCCCN | 62.1 µM (active) | – | – | – | – | – | – | inactive | 62.1 µM (active) | 62.1 µM (active) |
| CCOC(=O)C(Cl)C(C)=O (centres undefined) | – | inactive | inactive | inactive | inactive | inactive | inactive | inactive | inactive | inactive |
| COC(N)=O | – | inactive | inactive | inactive | inactive | inactive | inactive | inactive | inactive | inactive |
| C/C(=C\c1ccccc1)[N+](=O)[O-] | 13.7 µM (active) | – | 2.45 µM [cytotoxic] (active) | – | inactive | – | – | – | 19.3 µM (active) | 6.86 µM (active) |
| ClCC(Br)CBr (centres undefined) | – | inactive | inactive | inactive | inactive | inactive | inactive | inactive | inactive | inactive |
